Shown are actives, neighbours in structure and some others; about 2% of the full set was active somewhere.
NOD2 RIPK2 PPI: inhibitors of human NOD2-RIPK2 interaction; inhibition, % at 4.98 µM; hit rate 0.38% among 360,000; O43353; CHO BLA complementation NOD2-RIPK2, CCF4 ratio; AID 624267; in the data active = inhibition above about 21%;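 also: 0% = vehicle only and 100% = reference blocker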
ABHD5 PLIN5 PPI: blocks binding of human ABHD5 to perilipin-5. Q00G26+Q8WTS1. Split G. princeps luciferase complementation, luminescence, 4 h. inhibition, % at 4 µM. hit rate 0.78% among 360,000;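 active = inhibition above the mean inhibition across every tested compound plus 3 SD, cut at about 22% in these data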;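 also: 0% = DMSO only wells and the 100% control is not disclosed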
Granule exo inh: blocks lytic granule exocytosis | inhibition, % at 10 µM | hit rate 0.66% among 360,000 | TALL-104 LAMP-1 surface exposure, flow cytometry; cells stimulated with thapsigargin and PMA;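 active = inhibition above about 55%, limit read from the data; inconclusive = no clear call, values can overlap the other calls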
TLR9-MyD88 inh: TLR9-MyD88 interaction inhibition; CHO BLA complementation TLR9-MyD88, CCF4 FRET ratio; Q9NR96+Q99836; hit rate 0.21% among 340,000; inhibition, % at 4.98 µM;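 active = inhibition above the mean over all tested compounds plus 3 SD, cut at about 21% in these data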;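 also: 0% = DMSO only wells and 100% = clavulanate BLA inhibitor control wells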
TLR4 MyD88 comp: blocks binding of human TLR4 to MyD88; HeLa CL3-4 TLR4/MyD88 BLA complementation, FRET ratio; inhibition, % at 8.4 µM; hit rate 0.18% among 200,000; O00206+Q99836; in the data active = inhibition above about 25%;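 also: 0% = vehicle and 100% = reference inhibitor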
Target sequence (O00206 whole entry, looked up): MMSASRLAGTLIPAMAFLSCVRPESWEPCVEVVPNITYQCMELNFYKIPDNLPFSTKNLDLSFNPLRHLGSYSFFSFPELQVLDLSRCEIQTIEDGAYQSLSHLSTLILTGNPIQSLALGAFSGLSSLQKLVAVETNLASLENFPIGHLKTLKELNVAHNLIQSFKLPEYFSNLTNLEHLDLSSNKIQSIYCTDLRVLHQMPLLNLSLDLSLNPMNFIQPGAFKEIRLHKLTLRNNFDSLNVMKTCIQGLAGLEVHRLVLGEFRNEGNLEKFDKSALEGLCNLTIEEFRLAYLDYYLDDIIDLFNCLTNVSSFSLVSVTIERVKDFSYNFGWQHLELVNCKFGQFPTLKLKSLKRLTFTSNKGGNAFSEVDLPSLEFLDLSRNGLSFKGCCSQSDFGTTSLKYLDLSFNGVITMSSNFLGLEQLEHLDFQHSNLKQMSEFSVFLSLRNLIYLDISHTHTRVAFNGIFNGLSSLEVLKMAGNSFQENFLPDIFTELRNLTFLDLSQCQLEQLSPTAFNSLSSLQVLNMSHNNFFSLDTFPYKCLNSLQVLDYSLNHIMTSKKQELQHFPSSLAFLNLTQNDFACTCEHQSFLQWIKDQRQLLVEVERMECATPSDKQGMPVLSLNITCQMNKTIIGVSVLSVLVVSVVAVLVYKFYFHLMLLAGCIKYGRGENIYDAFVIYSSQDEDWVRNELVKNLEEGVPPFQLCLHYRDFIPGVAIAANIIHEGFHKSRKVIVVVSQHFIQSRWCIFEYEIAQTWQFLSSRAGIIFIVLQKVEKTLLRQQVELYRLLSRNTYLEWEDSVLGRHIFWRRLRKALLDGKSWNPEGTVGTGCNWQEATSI
Target sequence (Q99836 whole entry, looked up): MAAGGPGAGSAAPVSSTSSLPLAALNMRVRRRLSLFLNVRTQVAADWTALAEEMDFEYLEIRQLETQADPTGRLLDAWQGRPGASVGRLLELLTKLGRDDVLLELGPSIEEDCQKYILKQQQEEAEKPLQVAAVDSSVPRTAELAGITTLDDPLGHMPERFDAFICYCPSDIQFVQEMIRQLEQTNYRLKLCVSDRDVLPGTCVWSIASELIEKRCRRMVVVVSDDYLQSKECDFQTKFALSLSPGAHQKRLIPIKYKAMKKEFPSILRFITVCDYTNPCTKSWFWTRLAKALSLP
Beta2AR agonist: human beta-2 adrenergic receptor agonism by FAP; P07550; Am2.2-beta2AR cells, FAP receptor internalization, flow cytometry; response, % (no concentration beside the values); hit rate 0.43% among 340,000;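 active = response above a set limit, near 3 SD of response in nonfluorescent compounds, cut at about 42% in these data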
The depositor's hits bear a star; ? = inconclusive; . = not tested or not shown.

SMILES	NOD2 RIPK2 PPI	ABHD5 PLIN5 PPI	Granule exo inh	TLR9-MyD88 inh	TLR4 MyD88 comp	Beta2AR agonist
CCc1ccc(N2C(=O)NC(=O)/C(=C\C=C\c3ccco3)C2=O)cc1	15	22*	76*	4	.	71*
CC(=O)OC1C(O)C2=C3C4(C)C1C(C)(C)C(=O)CC4C3(O)C(OC(C)=O)C1(CC1C)C2=O (centres undefined)	-20	22*	17	.	.	.
C=C(C)[C@@]12OC3(c4ccccc4)O[C@@H]1C1[C@@H]4O[C@]4(CO)[C@@H](O)[C@]4(O)C(=O)C(C)=C[C@H]4[C@@]1(O3)[C@H](C)[C@H]2OC(=O)/C=C/C=C/c1ccccc1 (some centres undefined)	-2	-10	-2	4	.	112*
COc1cc2c3c(c1OC)Oc1ccc(cc1)C[C@H]1c4c(cc(OC)c(OC)c4Oc4ccc(cc4)C[C@@H]3N(C)CC2)CCN1C	5	11	9	2	.	45*
O=c1[nH]c2ccccc2n1C1CCN(C(c2cc3ccccc3o2)c2nnnn2Cc2ccccc2)CC1 (centres undefined)	-8	7	6	.	.	.
COc1cccc(-n2c(O)c(C=Nc3c(C)n(C)n(-c4ccccc4)c3=O)c(=O)[nH]c2=O)c1	-5	4	11	-2	-4	1
Cc1ccc2c(c1Cl)NC(C(=O)O)C1CC(Sc3ccccc3[N+](=O)[O-])C(Cl)C21 (centres undefined)	-7	1	0	3	.	12
Cc1cc(C)cc(N2C(=O)NC(=O)/C(=C\C=C\c3ccco3)C2=O)c1	4	23*	50	-2	2	59*
O=C1NC(=S)NC(=O)C1=Cc1cccc2cc3ccccc3cc12	4	-1	35	8	.	94*
CCOC(=O)[C@]12Cc3cc(C)ccc3[C@H]1N(C)C(=O)c1cc(OC)ccc12	-4	16	9	.	.	.
CCOC(=O)[C@]12Cc3cc(OC)ccc3[C@H]1N(CCC(=O)OC)C(=O)c1cc(OC)ccc12	-2	5	0	.	.	.
Nc1ccccc1C(=O)OCC(=O)N1CCc2ccccc21	-4	-7	-2	-1	-5	-2
O=c1[nH]c2ccccc2n1C1CCN(C(c2cccs2)c2nnnn2-c2ccc3c(c2)OCCO3)CC1 (centres undefined)	-8	11	-1	.	.	.
O=C1/C(=C/c2ccccc2)C[C@@]2(O)[C@H]3Cc4ccc(O)c5c4[C@@]2(CCN3CC2CC2)C1O5 (some centres undefined)	35*	65*	8	7	.	69*
COc1ccc2nc(/N=C/c3c(O)n(-c4cccc(Cl)c4)c(=O)[nH]c3=O)sc2c1	-3	23*	10	3	-7	4
N#CSCC(=O)N1c2ccccc2CCc2ccccc21	11	2	18	7	-8	52*
Nc1ccc(CCN2CCN(c3cccc(C(F)(F)F)c3)CC2)cc1	-7	5	-4	-2	.	5
CC(C)c1ccc(N2C(=O)NC(=O)/C(=C/C=C/c3ccco3)C2=O)cc1	-12	22*	6	1	3	15
C=CCCC[C@@H]1OC(=O)CNC(=O)C([C@@H](C)CC)NC(=O)[C@@H]2CCCN2C(=O)C([C@@H](C)CC)OC(=O)[C@H](Cc2ccccc2)N(C)C(=O)[C@H](C(C)C)NC(=O)C1(C)C (some centres undefined)	-2	22*	-7	.	.	.
FC(F)(F)c1ccc2c(c1)N(CCCN1CCN(CCCl)CC1)c1ccccc1S2	5	21	5	-2	8	68*
Cc1ccc(NC(=O)CC[C@H]2O[C@@H](n3cnc4c(NC(=O)c5ccccc5)ncnc43)[C@H](O)[C@@H]2O)cc1C	-12	7	-2	.	.	.
O=C1NC(=O)N(c2ccccc2)C(=O)/C1=C\C=C\c1ccccc1	4	21	8	.	.	35
COc1ccc(C(c2nnnn2C(C)(C)C)N2CCC3(CC2)C(=O)NCN3c2ccccc2)cc1 (centres undefined)	-6	-4	0	.	.	.
Cn1cccc1/C=C1/C(=O)NC(=S)N(Cc2ccc(F)cc2)C1=O	-2	9	58*	10	.	60*
O=C1NC(=O)N(Cc2ccccc2)C(=O)/C1=C\c1ccco1	-1	4	2	-4	8	58*
SMILES	NOD2 RIPK2 PPI	ABHD5 PLIN5 PPI	Granule exo inh	TLR9-MyD88 inh	TLR4 MyD88 comp	Beta2AR agonist
COc1ccc(C(=O)C2CCCN(CC3CCCCC3)C2)cc1OC (centres undefined)	0	4	-2	.	.	.
CC(=O)n1cc(C=C2C(=O)NC(=O)NC2=O)c2ccccc21	-1	15	26	8	.	11
CCN(CC)C(=O)c1ccc2c(c1)C1C(Cl)C(Sc3ccccc3[N+](=O)[O-])CC1C(C(=O)O)N2 (centres undefined)	-8	23*	-2	8	.	0
COC1CCC(OC2CC(C3(C)CCC4(CC(O)C(C)C(C(C)/C=C(\C)C(=O)C(C)CC(C)C(=O)O)O4)O3)OC3(OC(C4OC(O)(CO)C(C)CC4C)CC3C)C2C)OC1C (centres undefined)	7	0	78*	-6	.	41
Cn1cccc1/C=C1/C(=O)NC(=O)N(Cc2ccc(F)cc2)C1=O	-2	4	34	6	.	19
CN(CC1COc2ccccc2O1)c1nc(-c2cccnc2)nc2ccccc12 (centres undefined)	3	-1	87*	-12	3	6
c1coc(CN2Cc3ccccc3-n3nncc3C2)c1	-2	11	-2	14	.	.
Cc1ccc(N2C(=O)NC(=O)/C(=C/C=C/c3ccco3)C2=O)cc1	-11	17	46	-5	2	83*
O=C1NCN(c2ccccc2)C12CCN(C(c1nnnn1C1CCCCC1)C1CC1)CC2 (centres undefined)	-8	-1	-4	.	.	.
COc1ccc(C=C2C(=O)NC(=S)NC2=O)cc1	-5	-2	0	-20	.	-8
Cc1ccc(Sc2ccc(C=C3C(=O)N(C)C(=O)N(C)C3=O)o2)cc1	5	1	74*	7	-7	10
O=C1NC(=S)NC(=O)C1=Cc1ccc(Br)s1	2	-11	72*	1	.	54*
CC(C)(C)n1nnnc1C(c1ccnc2ccccc12)N1CCC2(CC1)C(=O)NCN2c1ccccc1 (centres undefined)	-3	3	0	.	.	.
COCCNC(=O)Cn1cc(C=C2C(=O)NC(=O)NC2=O)c2ccccc21	-4	22*	?	1	.	-1
O=C1NC(=S)N(c2ccccc2F)C(=O)/C1=C\c1cccs1	-78	-8	76*	-6	0	22
CCCCN1C(=O)/C(=C/C=C/c2ccco2)C(=O)NC1=S	8	-5	3	2	0	0
CC(C)C[C@@H]1COc2cccc(N3CCN(C)CC3)c2S(=O)(=O)N1	1	6	-2	.	.	.

From PubChem BioAssay
